# Assay outcomes from PubChem BioAssay.
# Abs 340nm: compound light absorbance at 340 nm, profiling panel, artefact control, biochemical, MLSMR library, data from PS, PMK, MK assays | compound absorbance at 340 nm, fold over control | fold change at 10 µM | 65,000 tested, under 10 active | AID 708, 2007;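 active means at 10 µM dose, initial 340 nm absorbance at least 2 fold that of control wells; inactive means change under 2 fold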;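 further: initial absorbance extrapolated from kinetic A340 decline of NADH oxidation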
# MK inhibit: S. pneumoniae MK inhibitors, primary screen, biochemical, PK/LDH-coupled NADH absorbance; purified MK, PK/LDH-coupled NADH absorbance 340 nm; inhibition, % at 10 µM; actives 0.48% (n = 65,000); AID 555, 2006;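 active means ranked among the strongest by inhibition in the single 10 µM screen, a fixed top-ranked set picked for dose follow-up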
# Spn PMK inh: S. pneumoniae PMK inhibitors, primary screen, biochemical, mevalonate pathway, pilot trial included; actives 0.49% (n = 65,000); inhibition, % at 10 µM; purified PMK, PK/LDH-coupled NADH absorbance 340 nm;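 active means top-ranked compounds by inhibition in the single 10 µM screen, taking a fixed number of the strongest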;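 further: 0% = full reaction with DMSO carrier and 100% = background rate without enzyme reaction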
# DPM-DC inhibit: S. pneumoniae DPM-DC inhibitors, primary screen, biochemical, PK/LDH-coupled NADH fluorescence; purified DPM-DC; calls only at 10 µM; actives 0.49% (n = 65,000);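 active means the 320 compounds with the highest percent inhibition in the single-dose primary screen, excluding strongly autofluorescent ones, cut at about 32% in these data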;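 further: kinetic rate of NADH fluorescence loss reporting ADP formed by the decarboxylase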
# NADH coupling: inhibitors of PK/LDH coupling enzymes, profiling panel, artefact control, biochemical, MLSMR library; coupled PK/LDH NADH assays, four targets; IC50, µM (titrated, usually from 10 µM), inactives show at the highest dose inhibition; actives 0.02% (n = 65,000); AID 774, 2007;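 active means single-dose screening hits from any of four coupled enzyme assays that gave an IC50 when retested across doses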;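 further: the DPM-DC format reads NADH fluorescence rather than 340 nm absorbance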
# Autofluor 339: intrinsic fluorescence of library compounds, ex339/em460 – biochemical, MLSMR library, data from DPM-DC assay, artefact control, profiling panel | compound autofluorescence, ex339/em460 nm, NADH buffer; stronger effect = higher value; 1 = no-compound wells, NADH background | fluorescence fold increase at 10 µM | actives 5.5% (n = 65,000) | AID 709, 2007;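 active means at 10 µM, mean starting fluorescence two-fold or more over control wells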;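 further: signal is the first read of a kinetic run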
# Numbers without * were called inactive; i = inactive; nt = no result given; + = active, no number. Most compounds without a hit are left out; they make up all but 6.8% or so of the library.
SMILES,Abs 340nm,MK inhibit,Spn PMK inh,DPM-DC inhibit,NADH coupling,Autofluor 339
COc1ccc(-c2cc(C(F)(F)F)nc(SCCC(=O)N3CCOCC3)n2)cc1,1.01,12.0,14.0,i,9.0%,2*
c1ccc(-c2noc(-c3cccc4ccccc34)n2)cc1,1.02,8.0,11.0,i,8.0%,2.52*
Cn1nc(-c2ccc(Cl)cc2)c2cc(C(=O)NC3CC3)sc21,1.07,0.0,6.0,nt,3.0%,2.12*
O=C(c1cc2nc(-c3ccco3)cc(C(F)(F)F)n2n1)N1CCN(c2ccccc2)CC1,1.11,3.0,1.0,i,2.0%,1.24
NC(=O)c1nn(-c2ccccc2)nc1N,1.12,0.0,3.0,nt,2.0%,3.9*
COc1ccc(C(=O)c2oc3ccc(OC)cc3c2N)cc1,1.12,7.0,1.0,i,8.0%,1.84
COCCCNC(=O)C1CCN(S(=O)(=O)N(CC(C)C)CC(C)C)CC1,1.02,1.0,8.0,i,3.0%,1.11
CCc1ccc(CCC(=O)Nc2ccc(C)c(C)c2)o1,0.98,10.0,10.0,+,5.0%,1.05
O=C1c2ccc(Oc3ccc4c(c3)C(=O)N(CCCO)C4=O)cc2C(=O)N1CCCO,1.06,6.0,2.0,i,3.0%,1.14
CCOC(=O)c1ccccc1NC1c2ccccc2C(=O)N1C1CCN(C(=O)OCC)CC1 (stereo not given),0.99,5.0,0.0,nt,1.0%,2.43*
NC(=O)CCN(Cc1ccccc1)S(=O)(=O)c1ccccc1,1,5.0,28.0*,i,11.0%,1.08
COc1ccc(NC(=O)NCCCN2CCCC2=O)cc1,0.99,11.0,19.0,i,12.0%,1.07
Fc1ccc2c(c1)[C@H]1OCC[C@H]1[C@@H](c1ccco1)N2,1.03,10.0,2.0,i,12.0%,2.67*
CCOc1ccc2[nH]c(=O)c(CN(CC3COCCO3)C(=O)c3ccco3)cc2c1 (stereo not given),1.03,5.0,17.0,nt,11.0%,4.03*
CCOC(=O)N1CCN(C(=O)c2cc(C)c3c(C)nn(-c4ccccc4)c3n2)CC1,1,6.0,15.0,i,7.0%,1.13
O=C(CSc1nnnn1Cc1ccccc1)NCCc1ccccc1,1.01,10.0,4.0,+,22.0%,1.04
CCOC(=O)C1=C(C)Nc2ccccc2N=C1NC(=O)CCCN1C(=O)c2ccccc2C1=O,0.99,2.0,27.0*,i,10.0%,1.07
CCc1nc2ccccc2n(CCOCCn2c(=O)c(CC)nc3ccccc32)c1=O,1.04,6.0,0.0,i,2.0%,1.3
COc1cc(OC)nc(NC(=O)NS(=O)(=O)c2ccc(OC(F)(F)F)cc2)n1,0.99,0.0,25.0*,i,12.0%,1.05
CC12CCC(=O)N1C(C(=O)O)Cc1c2[nH]c2ccccc12 (stereo not given),1.02,2.0,13.0,i,5.0%,1.1
O=C(CCn1nnc2ccccc2c1=O)N[C@H](C(=O)O)c1ccccc1,0.99,8.0,7.0,i,5.0%,1.03
C=C1C(C(=O)N2CCOCC2)C1C(=O)N1CCOCC1 (stereo not given),1.02,9.0,17.0,i,9.0%,1.08
CSc1nc2nc(-c3ccccc3)cc(C(F)(F)F)n2n1,1.17,2.0,3.0,nt,3.0%,3.83*
CN(C)c1ccc(/C(=N\O)c2ccccc2)cc1,1.01,7.0,0.0,i,2.0%,1.05
Cc1cc(C)c2c(n1)nn1c(N3CCN(c4ccccc4)CC3)cc(C)nc21,0.99,10.0,2.0,+,20.0%,3.17*
SMILES,Abs 340nm,MK inhibit,Spn PMK inh,DPM-DC inhibit,NADH coupling,Autofluor 339
c1ccc(-n2nnnc2SCc2cn3ccccc3n2)cc1,1.04,12.0,0.0,i,4.0%,1.09
Cc1ccc(OCCn2c(C)c(/C=N/n3cnnc3)c3ccccc32)cc1,1.11,9.0,0.0,+,15.0%,0.98
Nc1nc(N)c2sc3nc4c(cc3c2n1)CCC4,1.06,4.0,0.0,+,13.0%,3.17*
c1ccc(Cn2c(SCc3cn4cccnc4n3)nnc2-c2ccco2)cc1,1.03,6.0,14.0,i,10.0%,2.24*
CCOc1cc(C)c(C(C)C)cc1S(=O)(=O)NCc1ccccn1,1.03,5.0,5.0,i,4.0%,1.09
CCOC(=O)N1CCN(Cc2nc(-c3ccc(C)cc3)no2)CC1,1.03,5.0,5.0,i,4.0%,1.01
CC(=O)Nc1cccc(-c2nc3ccc(NC(C)=O)cc3[nH]2)c1,1.04,4.0,6.0,nt,5.0%,4.88*
CCOc1ccc(-c2cc(C(=O)N3CCN(c4ccccn4)CC3)c3ccccc3n2)cc1,0.98,0.0,12.0,i,4.0%,1.55
Cc1cc(NC(=O)c2cc(-c3ccccn3)nc3ccccc23)no1,1.07,9.0,14.0,i,8.0%,1.2
O=C(Nn1c(Cc2cccs2)nc2ccccc2c1=O)c1cccs1,1.03,10.0,13.0,i,8.0%,1.04
COC(=O)C1=CN(CC2CCCO2)C=C(C(=O)OC)C1c1ccsc1 (stereo not given),1.07,6.0,12.0,nt,9.0%,2.14*
Cc1cccc(OCC(=O)Nc2ccc(N3CCCC3)cc2)c1C,0.99,5.0,10.0,i,4.0%,1.01
N#Cc1cc2cc3c(cc2nc1N1CCOCC1)OCO3,1.05,0.0,10.0,nt,5.0%,3.76*
Cc1cc(C)c2c(n1)nn1c(NCCCN3CCOCC3)cc(C)nc21,1,4.0,5.0,nt,3.0%,3*
CCn1c2ccccc2c2nc3cc(S(=O)(=O)N4CCOCC4)ccc3nc21,1.12,31.0,11.0,i,24.0%,1.37
CSc1ccc(-c2nnn(Cc3ccc(C)cc3)n2)cc1,1.02,11.0,0.0,i,4.0%,1.05
CCOC(=O)c1[nH]c2ccc(OC)cc2c1NC(=O)c1nonc1C,1.02,12.0,15.0,i,9.0%,1.1
Cc1ccc(S(=O)(=O)Cc2cn3cccnc3n2)cc1,1.05,1.0,8.0,nt,5.0%,3.74*
CCOc1ccc(CN2CCN(S(=O)(=O)c3ccc(NC(C)=O)cc3)CC2)cc1OC,1.01,63.0*,12.0,i,25.0%,1.06
COc1cc2cc(CN(Cc3nnnn3Cc3ccccc3)CC3CCCO3)c(=O)[nH]c2cc1OC (stereo not given),1.08,13.0,15.0,i,18.0%,3.26*
CCc1cc(C(=O)Nc2ccccc2)cs1,1,4.0,9.0,i,4.0%,1.11
COC(=O)c1nc2n(n1)C(c1cc(OC)ccc1OC)C(C(=O)OC1CCCCC1)=C(C)N2 (stereo not given),1.06,12.0,2.0,i,5.0%,1.01
Cn1c2ccccc2c2ncn(Cc3ccco3)c(=O)c21,1.05,8.0,10.0,i,11.0%,2.92*
C=CCn1c(NCc2ccc3c(c2)OCO3)nc2ccccc21,1.01,0.0,17.0,i,6.0%,1.07
